{"source": "the supplement of paper PMC8728848", "binders": {"B1": {"name": "MpL2 (Macrolepiota procera) (protein)", "chain": "MSTQVSSGQTYKITNVKAGTVIRLSGEDNKSIIGYPYHSGKNQQWTFNWTGKAWTLRSASSGSYLGIEGTPADGTRLVAVNDPFEWHIWRDEANENAFRIFVPFTNYNLDLSGYGDTTPGTPVQLWWTWEGLHQTWTIDRP"}}, "assay_in_all_cases": "glycan array binding signal (z-score within array); higher = stronger binding", "settings_in_all_cases": "glycan notation: IUPAC condensed, linker removed; mutation: D22R", "key": {"[1]": {"target": "Fuc(a1-2)Gal(b1-3)GlcNAc(b1-3)GalNAc", "procedure,_shortened": "(§1)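 The Consortium for Functional Glycomics database supplied 3228 glycan arrays, of which those lacking an available protein sequence were dropped. The binding signal, a within-array Z-score, was averaged across arrays of the same protein sequence and across linkers. Negative scores can be read as non-binding.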"}, "[2]": {"target": "Fuc(a1-2)Gal(b1-3)[Fuc(a1-4)]GlcNAc(b1-2)Man(a1-3)[Fuc(a1-2)Gal(b1-3)[Fuc(a1-4)]GlcNAc(b1-2)Man(a1-6)]Man(b1-4)GlcNAc(b1-4)[Fuc(a1-6)]GlcNAc(b1-4)[Fuc(a1-6)]GlcNAc", "procedure,_shortened": "as §1"}, "Fuc(a1-2)Gal(b1-4)GlcNAc": {"target": "Fuc(a1-2)Gal(b1-4)GlcNAc", "procedure,_shortened": "as §1"}, "[3]": {"target": "Fuc(a1-2)Gal(b1-4)GlcNAc(b1-2)Man", "procedure,_shortened": "as §1"}, "[4]": {"target": "Fuc(a1-2)[Gal(a1-3)]Gal(b1-4)GlcNAc(b1-3)GalNAc", "procedure,_shortened": "as §1"}, "[5]": {"target": "Fuc(a1-2)[GalNAc(a1-3)]Gal(b1-3)GalNAc(b1-3)Gal(a1-4)Gal(b1-4)Glc", "procedure,_shortened": "as §1"}, "[6]": {"target": "Fuc(a1-2)[GalNAc(a1-3)]Gal(b1-4)Glc", "procedure,_shortened": "as §1"}, "[7]": {"target": "Fuc(a1-2)[GalNAc(a1-3)]Gal(b1-4)GlcNAc(b1-3)Gal(b1-4)GlcNAc", "procedure,_shortened": "as §1"}, "[8]": {"target": "Fuc(a1-3)[Gal(b1-4)]GlcNAc6S", "procedure,_shortened": "as §1"}, "Gal(a1-2)Gal": {"target": "Gal(a1-2)Gal", "procedure,_shortened": "as §1"}, "Gal(b1-3)Gal": {"target": "Gal(b1-3)Gal", "procedure,_shortened": "as §1"}, "Gal(b1-3)GalNAc(b1-3)Gal": {"target": "Gal(b1-3)GalNAc(b1-3)Gal", "procedure,_shortened": "as §1"}, "[9]": {"target": "Gal(b1-3)GlcNAc(b1-3)Gal(b1-4)GlcNAc(b1-2)[Gal(b1-3)GlcNAc(b1-3)Gal(b1-4)GlcNAc(b1-6)]Man(a1-6)[Gal(b1-3)GlcNAc(b1-3)Gal(b1-4)GlcNAc(b1-2)Man(a1-3)]Man(b1-4)GlcNAc(b1-4)[Fuc(a1-6)]GlcNAc", "procedure,_shortened": "as §1"}, "[10]": {"target": "Gal(b1-3)GlcNAc(b1-3)Gal(b1-4)GlcNAc(b1-3)Gal(b1-4)GlcNAc(b1-2)[Gal(b1-3)GlcNAc(b1-3)Gal(b1-4)GlcNAc(b1-3)Gal(b1-4)GlcNAc(b1-6)]Man(a1-6)[Gal(b1-3)GlcNAc(b1-3)Gal(b1-4)GlcNAc(b1-3)Gal(b1-4)GlcNAc(b1-2)Man(a1-3)]Man(b1-4)GlcNAc(b1-4)[Fuc(a1-6)]GlcNAc", "procedure,_shortened": "as §1"}, "[11]": {"target": "Gal(b1-4)GlcNAc(a1-6)Gal(b1-4)GlcNAc", "procedure,_shortened": "as §1"}, "[12]": {"target": "Gal(b1-4)GlcNAc(b1-2)Man(a1-3)[GlcNAc(b1-2)Man(a1-6)]Man(b1-4)GlcNAc(b1-4)GlcNAc", "procedure,_shortened": "as §1"}, "[13]": {"target": "Gal(b1-4)GlcNAc(b1-2)Man(a1-6)[GlcNAc(b1-2)Man(a1-3)]Man(b1-4)GlcNAc(b1-4)GlcNAc", "procedure,_shortened": "as §1"}, "[14]": {"target": "Gal(b1-4)GlcNAc(b1-3)Gal(b1-3)GalNAc", "procedure,_shortened": "as §1"}, "[15]": {"target": "Gal(b1-4)GlcNAc(b1-3)Gal(b1-4)GlcNAc(b1-2)Man(a1-3)[Gal(b1-4)GlcNAc(b1-3)Gal(b1-4)GlcNAc(b1-2)Man(a1-6)]Man(b1-4)GlcNAc(b1-4)GlcNAc", "procedure,_shortened": "as §1"}, "[16]": {"target": "Gal(b1-4)GlcNAc(b1-3)Gal(b1-4)GlcNAc(b1-2)[Gal(b1-4)GlcNAc(b1-3)Gal(b1-4)GlcNAc(b1-6)]Man(a1-6)[Gal(b1-4)GlcNAc(b1-3)Gal(b1-4)GlcNAc(b1-2)Man(a1-3)]Man(b1-4)GlcNAc(b1-4)[Fuc(a1-6)]GlcNAc", "procedure,_shortened": "as §1"}, "[17]": {"target": "Gal(b1-4)GlcNAc(b1-3)Gal(b1-4)GlcNAc(b1-3)Gal(b1-4)GlcNAc(b1-2)Man(a1-3)[Gal(b1-4)GlcNAc(b1-3)Gal(b1-4)GlcNAc(b1-3)Gal(b1-4)GlcNAc(b1-2)Man(a1-6)]Man(b1-4)GlcNAc(b1-4)GlcNAc", "procedure,_shortened": "as §1"}, "[18]": {"target": "Gal(b1-4)GlcNAc(b1-3)Gal(b1-4)GlcNAc(b1-3)Gal(b1-4)GlcNAc(b1-2)[Gal(b1-4)GlcNAc(b1-3)Gal(b1-4)GlcNAc(b1-3)Gal(b1-4)GlcNAc(b1-6)]Man(a1-6)[Gal(b1-4)GlcNAc(b1-3)Gal(b1-4)GlcNAc(b1-3)Gal(b1-4)GlcNAc(b1-2)Man(a1-3)]Man(b1-4)GlcNAc(b1-4)[Fuc(a1-6)]GlcNAc", "procedure,_shortened": "as §1"}, "[19]": {"target": "Gal(b1-4)GlcNAc(b1-3)Gal(b1-4)GlcNAc(b1-3)[Gal(b1-4)GlcNAc(b1-3)Gal(b1-4)GlcNAc(b1-6)]GalNAc", "procedure,_shortened": "as §1"}, "[20]": {"target": "Gal(b1-4)GlcNAc(b1-3)Gal(b1-4)GlcNAc(b1-6)[Gal(b1-3)]GalNAc", "procedure,_shortened": "as §1"}, "[21]": {"target": "Gal(b1-4)GlcNAc(b1-6)Gal(b1-4)GlcNAc", "procedure,_shortened": "as §1"}, "[22]": {"target": "Gal3S(b1-4)[Fuc(a1-3)]GlcNAc", "procedure,_shortened": "as §1"}}, "note": "The entries come from a sample that favours the strongest signals as a whole."}
{"binder": "B1", "values": [{"measurement": "glycan array binding signal (z-score)", "setting": "[1]", "result": -0.233}, {"measurement": "glycan array binding signal (z-score)", "setting": "[2]", "result": 0.051}, {"measurement": "glycan array binding signal (z-score)", "setting": "Fuc(a1-2)Gal(b1-4)GlcNAc", "result": -0.202}, {"measurement": "glycan array binding signal (z-score)", "setting": "[3]", "result": 0.129}, {"measurement": "glycan array binding signal (z-score)", "setting": "[4]", "result": 0.092}, {"measurement": "glycan array binding signal (z-score)", "setting": "[5]", "result": -0.533}, {"measurement": "glycan array binding signal (z-score)", "setting": "[6]", "result": -0.092}, {"measurement": "glycan array binding signal (z-score)", "setting": "[7]", "result": -0.256}, {"measurement": "glycan array binding signal (z-score)", "setting": "[8]", "result": 0.212}, {"measurement": "glycan array binding signal (z-score)", "setting": "Gal(a1-2)Gal", "result": -0.294}, {"measurement": "glycan array binding signal (z-score)", "setting": "Gal(b1-3)Gal", "result": 0.078}, {"measurement": "glycan array binding signal (z-score)", "setting": "Gal(b1-3)GalNAc(b1-3)Gal", "result": -0.315}, {"measurement": "glycan array binding signal (z-score)", "setting": "[9]", "result": 10.4}, {"measurement": "glycan array binding signal (z-score)", "setting": "[10]", "result": 10.8}, {"measurement": "glycan array binding signal (z-score)", "setting": "[11]", "result": 4.13}, {"measurement": "glycan array binding signal (z-score)", "setting": "[12]", "result": -0.978}, {"measurement": "glycan array binding signal (z-score)", "setting": "[13]", "result": -0.42}, {"measurement": "glycan array binding signal (z-score)", "setting": "[14]", "result": -0.633}, {"measurement": "glycan array binding signal (z-score)", "setting": "[15]", "result": 2.6}, {"measurement": "glycan array binding signal (z-score)", "setting": "[16]", "result": 2.5}, {"measurement": "glycan array binding signal (z-score)", "setting": "[17]", "result": 2.57}, {"measurement": "glycan array binding signal (z-score)", "setting": "[18]", "result": 2.85}, {"measurement": "glycan array binding signal (z-score)", "setting": "[19]", "result": 2.76}, {"measurement": "glycan array binding signal (z-score)", "setting": "[20]", "result": 1.3}, {"measurement": "glycan array binding signal (z-score)", "setting": "[21]", "result": -1.1}, {"measurement": "glycan array binding signal (z-score)", "setting": "[22]", "result": -0.293}]}
